H9c2 protect = modulators protecting cardiomyocytes from myocardial damage. H9c2 cardiomyocytes, H2O2 injury protection, ATPLite, 2 h. protection from H2O2 cell death, % at 20 µM. actives 0.63% (n = 360,000). AID 588492;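 active means compounds giving at least 50% protection of heart cells from peroxide-induced death in the single-dose screen, raw or plate-pattern-corrected value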;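 further: 0% = DMSO wells with peroxide and 100% = DMSO wells without peroxide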
PfGluPho inh = PfG6PD (Plasmodium falciparum) enzyme inhibition. PfGluPho enzyme, NADPH resazurin-diaphorase fluorescence. actives 0.78% (n = 350,000). inhibition, % at 20 µM;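 active means inhibition reaching at least a set limit at 20 µM in the primary screen, cut at about 59% in these data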;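 further: 0% = DMSO wells with substrate and 100% = DMSO wells lacking glucose-6-phosphate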
PHOSPHO1 block = inhibitors of human PHOSPHO1 phosphatase; recombinant PHOSPHO1, absorbance phosphatase assay; inhibition, % at 13.3 µM; actives 1.1% (n = 290,000); AID 1565; in the data active means inhibition above about 60%
Target sequence (Q8TCT1 whole entry, looked up): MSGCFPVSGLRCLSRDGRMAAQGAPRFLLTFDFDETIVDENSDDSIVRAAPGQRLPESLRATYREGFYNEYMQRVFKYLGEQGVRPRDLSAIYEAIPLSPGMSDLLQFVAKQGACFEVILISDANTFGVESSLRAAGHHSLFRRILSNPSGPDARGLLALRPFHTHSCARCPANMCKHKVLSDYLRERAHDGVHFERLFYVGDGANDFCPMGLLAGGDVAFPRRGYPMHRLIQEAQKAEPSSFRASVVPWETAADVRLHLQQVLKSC
PfM18AAP inh = blocks P. falciparum M18 aspartyl aminopeptidase | recombinant PfM18AAP, H-Glu-NHMec fluorogenic cleavage | inhibition, % at 7.35 µM | actives 1.2% (n = 290,000) | AID 1822;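 active means inhibition above the campaign mean inhibition over all tested compounds plus 3 SD, cut at about 28% in these data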;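 further: 0% = plate median of test compound wells and 100% = 2 mM ZnCl2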
ALR inh = inhibitors of human sulfhydryl oxidase ALR | purified ALR, DTT oxidation, H2O2 HRP-luminol luminescence | inhibition, % (no concentration beside the values) | actives 3.8% (n = 290,000);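 active means mean replicate inhibition above about 79%, with every replicate also reaching it, limit read from the data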
Target sequence (P55789 whole entry, looked up): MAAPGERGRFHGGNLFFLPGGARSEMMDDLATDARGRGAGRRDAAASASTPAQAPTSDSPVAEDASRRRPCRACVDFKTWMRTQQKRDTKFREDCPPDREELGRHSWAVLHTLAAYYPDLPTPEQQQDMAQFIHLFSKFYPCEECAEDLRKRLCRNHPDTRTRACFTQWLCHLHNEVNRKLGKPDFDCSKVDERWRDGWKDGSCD
PfG6PD confirm = PfG6PD inhibition, single-dose confirmed | shares compounds with PfGluPho inh | recombinant PfGluPho, NADPH-diaphorase-resazurin fluorescence | inhibition, % at 20 µM | actives 34% (n = 2,400) | AID 504753;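 active means inhibition of at least 50% at 20 µM in any single replicate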;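 further: 0% = DMSO with substrate and 100% = DMSO lacking glucose-6-phosphate substrate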
Diaphorase 10uM = diaphorase inhibition or oxidation at 10 uM NADPH | shares compounds with PfGluPho inh | diaphorase-coupled resazurin reduction, fluorescence, NADPH 10 uM | inhibition, % at 20 µM | actives 39% (n = 820) | AID 504862;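 active means average inhibition reaching 50% or more with the compound at 20 µM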;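 further: resorufin red fluorescence formed as diaphorase reduces resazurin using NADPH; 0% = DMSO with enzyme and 100% = DMSO without enzyme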
Diaphorase 30uM = inhibits diaphorase or oxidizes, flagging false PfG6PD hits. shares compounds with PfGluPho inh. Diaphorase/resazurin coupled assay, resorufin fluorescence, 30 uM NADPH. inhibition, % at 20 µM. actives 29% (n = 820). AID 504863;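 active means inhibition averaging 50% or more, tested at 20 µM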;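 further: 0% = DMSO with enzyme and 100% = DMSO wells lacking diaphorase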
Starred values were filed as active, the others as inactive; ? = inconclusive; nt = no result shown. The list is not random: actives were taken first. Their share in the collection is about 5.6%.

SMILES	H9c2 protect	PfGluPho inh	PHOSPHO1 block	PfM18AAP inh	ALR inh	PfG6PD confirm	others
Cc1csc(NC(=O)c2cc3c(s2)CCCC3)n1	-29	62*	18	3	23	9
CCOc1ccc(Cl)cc1/C=N/NC(=O)CNC(=O)c1ccccc1	1	118*	3	4	4	92*	Diaphorase 10uM=93*;Diaphorase 30uM=85*
Cc1ccc(CNc2ccc(O)cc2)cc1	4	86*	20	11	nt	64*	Diaphorase 10uM=20;Diaphorase 30uM=22
CCC(COC)Oc1cc(NCc2ccccc2)c2ncn(C(C)C)c2c1 (stereo not given)	-9	83*	nt	nt	83*	40
Cc1[nH]c2ccccc2c1/C=N/NC(=O)c1cccc(S(=O)(=O)Nc2ccccc2Cl)c1	8	83*	4	-4	0	68*	Diaphorase 10uM=65*;Diaphorase 30uM=48
COc1ccc(-n2c(-c3cc(-c4ccccc4)sc3N)n[nH]c2=S)cc1	6	-8	-154	14	2	nt
CCn1cc(CNC(=O)CCc2nnc(CCC3CCCCC3)o2)cn1	3	1	-6	0	-3	nt
O=S1(=O)N=C(Nc2ccc(N3CCOCC3)cc2)c2ccccc21	-1	-2	-42	2	0	nt
Cc1nc(N)c(C#N)c(-c2ccc3c(c2)OCO3)c1C	-1	-5	30	-1	-6	nt
CN(CC(=O)Nc1ccccc1Br)C(=O)COc1ccc2ccccc2c1	-5	14	nt	nt	-18	nt
Cc1ccc(NCc2nnc(SCC(=O)NCc3ccco3)n2CC2CCCO2)c(C)c1 (stereo not given)	14	8	-4	2	72	nt
COc1ccc(C(=O)Nc2ccc(NC(=O)c3ccccc3)cc2)cc1S(=O)(=O)N1CCOCC1	1	-10	17	-2	-8	nt
COc1ccc(-c2cc(C(F)(F)F)n3nc(C(=O)N4CCCC4)cc3n2)cc1	-10	-7	15	-4	0	nt
CN1CCN(C2=C(Cl)C(=O)c3ccccc3C2=O)CC1	-20	107*	nt	nt	nt	75*	Diaphorase 10uM=74*;Diaphorase 30uM=77*
NC(N)=Nc1ccc(C=C2C=Cc3ccccc32)cc1	1	38	nt	nt	nt	nt
CCOc1cccc(N2CCN(CCNC(=O)Nc3ccc(C)cc3)CC2)c1C	4	9	nt	-1	nt	nt
C/C(=N\Nc1nc(C(C)(C)C)cs1)c1ccc(O)cc1	-8	7	9	1	nt	nt
Cc1ccc(C)c(N2CCN(C(=O)CCS(=O)(=O)c3ccc4c(c3)oc(=O)n4C)CC2)c1	-3	9	49	1	8	nt
O=C1OCCN1C(=O)[C@H]1[C@H](c2ccccc2)C(c2cccc(Cl)c2)=NN1c1ccc(Br)cc1	4	17	nt	nt	nt	nt
COc1ccc(NC(=O)c2ccc3[nH]c(C)c(C)c3c2)c(OC)c1	-6	62*	23	5	nt	-4
Cc1cccnc1CCNCc1c(C(=O)N2C[C@@H](C)O[C@@H](C)C2)nc2ccc(Cl)cn12	12	-4	32	6	-6	nt
Cc1onc(-c2ccccc2)c1C(=O)N(Cc1ccco1)Cc1cccs1	-17	83*	10	-22	nt	39
COc1ccc(N(CC(=O)Nc2ccccc2OC)S(=O)(=O)c2ccc(OC)c(OC)c2)cc1	15	-7	34	-3	-13	nt
CCOc1ccc2c(ccc(/C=C/c3cc(C)c4cccnc4c3O)[n+]2C)c1	-16	92*	nt	nt	nt	40
Cc1cc(C)cc(N(C(C)C(=O)N2CCCC2)S(C)(=O)=O)c1 (stereo not given)	11	-10	-7	-2	-18	nt
CCOC(=O)c1sc2nc(-c3ccco3)c3c(c2c1N)CC(C)(C)OC3	11	64*	-4	nt	11	10
O=C(CSc1nc2cc([N+](=O)[O-])ccc2n1-c1ccccc1)NCc1ccc2c(c1)OCO2	8	68*	-6	38*	?	-6
NC(c1ccccc1)c1csc(Nc2ccc(S(N)(=O)=O)cc2)n1 (stereo not given)	3	nt	nt	nt	nt	nt

Screening data deposited in PubChem BioAssay by several laboratories.
